Assay results published in PubChem BioAssay AID1159580 (chemical genetic matrix, 2015).
In all, about 5,500 compounds went through this assay and about 2,000 (36%) were called active. Another 18% or so got no clear call; they are omitted. No stated cut-off is given here; in the data, active means normalized growth mostly below about 0.91 (no sharp cut-off); inconclusive means no clear call, values can overlap the other calls; inactive means mostly above about 0.92. The list shows a part of the results.

Test: chemical genetic growth profiling, strain panel (AID 1159580);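 further: tested at 20 µM; growth read once vehicle control cultures reached saturation at 30 °C; 1 = growth at the plate median or of vehicle wells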
Details: S. cerevisiae deletion strains, growth OD

Measured: normalized growth

CN(C)c1ccc2nc3ccc(=[N+](C)C)cc-3sc2c1
inactive: locus YAL021C, strain ccr4, stronger effect = lower value 0.991 | locus YAL026C, strain drs2, stronger effect = lower value 1.01 | locus YAL030W, strain snc1, stronger effect = lower value 1.06 | locus YBL061C, strain skt5, stronger effect = lower value 1.05 | locus YBR009C, strain hhf1, stronger effect = lower value 1.04 | locus YBR023C, strain chs3, stronger effect = lower value 1.07 | locus YBR171W, strain sec66, stronger effect = lower value 1.08 | locus YBR231C, strain swc5, stronger effect = lower value 0.995 | locus YBR279W, strain paf1, stronger effect = lower value 1.07 | locus YCL011C, strain gbp2, stronger effect = lower value 1.04 | locus YCL016C, strain dcc1, stronger effect = lower value 1.02 | locus YCL069W, strain vba3, stronger effect = lower value 1.08 | locus YCR088W, strain abp1, stronger effect = lower value 1.07 | locus YDL040C, strain nat1, stronger effect = lower value 1.05 | locus YDR001C, strain nth1, stronger effect = lower value 1.06 | locus YDR069C, strain doa4, stronger effect = lower value 1.06 | locus YDR137W, strain rgp1, stronger effect = lower value 1 | locus YDR159W, strain sac3, stronger effect = lower value 1.03 | locus YDR297W, strain sur2, stronger effect = lower value 1.07 | locus YDR334W, strain swr1, stronger effect = lower value 1.05 | locus YDR335W, strain msn5, stronger effect = lower value 1.07 | locus YEL003W, strain gim4, stronger effect = lower value 0.974 | locus YEL037C, strain rad23, stronger effect = lower value 1.06 | locus YEL061C, strain CIN8 (second series), stronger effect = lower value 1.04 | locus YER015W, strain faa2, stronger effect = lower value 1.05 | locus YER016W, strain bim1, stronger effect = lower value 1.05 | locus YER111C, strain swi4, stronger effect = lower value 1.08 | locus YER155C, strain BEM2 (second series), stronger effect = lower value 0.941 | locus YFR010W, strain ubp6, stronger effect = lower value 1.06 | locus YGL173C, strain kem1, stronger effect = lower value 1.05 | locus YGL227W, strain vid30, stronger effect = lower value 1.08 | locus YGL240W, strain doc1, stronger effect = lower value 1 | locus YHR030C, strain SLT2, stronger effect = lower value 0.994 | locus YHR079C, strain IRE1, stronger effect = lower value 1.02 | locus YHR142W, strain chs7, stronger effect = lower value 1.07 | locus YJL092W, strain hpr5, stronger effect = lower value 1.05 | locus YJL095W, strain BCK1 (second series), stronger effect = lower value 1.07 | locus YJL095W, strain BCK1, stronger effect = lower value 1.05 | locus YJL115W, strain asf1, stronger effect = lower value 1.07 | locus YJL129C, strain trk1, stronger effect = lower value 1.08 | locus YJL154C, strain vps35, stronger effect = lower value 1.06 | locus YJL164C, strain tpk1, stronger effect = lower value 1.04 | locus YJL166W, strain qcr8, stronger effect = lower value 1.02 | locus YKL160W, strain elf1, stronger effect = lower value 1.03 | locus YKR026C, strain gcn3, stronger effect = lower value 1.07 | locus YLL001W, strain dnm1, stronger effect = lower value 1.05 | locus YLL026W, stronger effect = lower value 1.05 | locus YLR027C, strain aat2, stronger effect = lower value 1.05 | locus YLR113W, strain HOG1, stronger effect = lower value 1.07 | locus YLR221C, strain rsa3, stronger effect = lower value 1.04 | locus YLR258W, strain gsy2, stronger effect = lower value 1.04 | locus YLR262C, strain YPT6 (second series), stronger effect = lower value 1.1 | locus YLR320W, strain mms22, stronger effect = lower value 0.993 | locus YLR342W, strain FKS1, stronger effect = lower value 1.06 | locus YLR357W, strain rsc2, stronger effect = lower value 1.12 | locus YLR370C, strain arc18, stronger effect = lower value 1.05 | locus YLR384C, strain iki3, stronger effect = lower value 1.07 | locus YML120C, strain ndi1, stronger effect = lower value 1.04 | locus YMR058W, strain fet3, stronger effect = lower value 0.985 | locus YMR125W, strain sto1, stronger effect = lower value 1.09 | locus YMR129W, stronger effect = lower value 1.05 | locus YMR205C, strain PFK2, stronger effect = lower value 1.03 | locus YMR231W, strain pep5, stronger effect = lower value 1.04 | locus YNL071W, strain lat1, stronger effect = lower value 0.992 | locus YNL248C, strain rpa49, stronger effect = lower value 1.11 | locus YNL322C, strain KRE1 (second series), stronger effect = lower value 1.04 | locus YNR049C, strain mso1, stronger effect = lower value 1.05 | locus YOR001W, strain rrp6, stronger effect = lower value 1.06 | locus YOR070C, strain gyp1, stronger effect = lower value 1.05 | locus YOR080W, strain dia2, stronger effect = lower value 1.06 | locus YOR083W, strain WHI5, stronger effect = lower value 1.05 | locus YOR106W, strain vam3, stronger effect = lower value 0.994 | locus YOR231W, strain MKK1, stronger effect = lower value 1.01 | locus YOR265W, strain rbl2, stronger effect = lower value 1.04 | locus YOR270C, strain vph1, stronger effect = lower value 0.983 | locus YOR290C, strain snf2, stronger effect = lower value 1.03 | locus YPL051W, strain arl3, stronger effect = lower value 0.979 | locus YPL078C, strain atp4, stronger effect = lower value 1.05 | locus YPL106C, strain sse1, stronger effect = lower value 1.05 | locus YPL240C, strain hsp82, stronger effect = lower value 1.06 | locus YPL256C, strain CLN2, stronger effect = lower value 1.02
active: locus YDL005C, strain med2, stronger effect = lower value 1.1 [resistant] | locus YDR195W, strain ref2 1.25 [resistant] | locus YDR392W, strain spt3, stronger effect = lower value 0.624 | locus YGL167C, strain pmr1, stronger effect = lower value 1.09 [resistant] | locus YGL253W, strain hxk2, stronger effect = lower value 1.11 [resistant] | locus YHR013C, strain ard1, stronger effect = lower value 1.18 [resistant] | locus YHR027C, strain rpn1, stronger effect = lower value 1.08 [resistant] | locus YJR066W, strain TOR1, stronger effect = lower value 0.576 | locus YKR091W, strain srl3, stronger effect = lower value 1.07 [resistant] | locus YLL041C, strain sdh2, stronger effect = lower value 1.08 [resistant] | locus YNL183C, strain NPR1, stronger effect = lower value 0.543 | locus YNL209W, strain ssb2, stronger effect = lower value 1.08 [resistant]
